# Measured values reported in the supplement of paper PMC12282887.
# ± gives the standard deviation of the averaged measurements.
# Experiments:
# Experiment in all cases: promoter activity interaction Z-score (Lux/OD deviation from empty-vector control); higher = stronger promoter induction by the compound
# [1] = system: E. coli BW25113 acrABp lux reporter
# Procedure, shortened: (§1)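 Low-copy luxCDABE promoter reporters were carried by E. coli BW25113, either wild type or lacking one of three genes, grown in 40 µl LB Lennox in 384-well plates at 37°C. Each compound was run at four 1:2 dilutions in biological duplicates, with OD600 and luminescence read every 30 min for 12 h. Integration used 0–8 h for wild type and 1–9 h for deletion strains, and wells under 10% of the median growth value were removed. Luminescence normalised to growth was fitted against a control, and the Z-transformed residual is the score.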
# [2] = system: E. coli BW25113 micFp lux reporter
# Procedure, shortened: as §1
# [3] = system: E. coli BW25113 ompFp lux reporter
# Procedure, shortened: as §1
# [4] = system: E. coli BW25113 robp lux reporter
# Procedure, shortened: as §1
# [5] = system: E. coli BW25113 soxSp lux reporter
# Procedure, shortened: as §1
# [6] = system: E. coli BW25113 tolCp lux reporter
# Procedure, shortened: as §1
# [7] = 19 µg/ml, genetic background: wild type
# [8] = 19 µg/ml, genetic background: ΔmarA
# [9] = 19 µg/ml, genetic background: Δrob
# [10] = 19 µg/ml, genetic background: ΔsoxS
# [11] = 38 µg/ml, genetic background: wild type
# [12] = 38 µg/ml, genetic background: ΔmarA
# [13] = 38 µg/ml, genetic background: Δrob
# [14] = 38 µg/ml, genetic background: ΔsoxS
# [15] = 76.1 µg/ml, genetic background: wild type
# [16] = 76.1 µg/ml, genetic background: ΔmarA
# [17] = 76.1 µg/ml, genetic background: Δrob
# [18] = 76.1 µg/ml, genetic background: ΔsoxS
# [19] = 152.1 µg/ml, genetic background: wild type
# [20] = 152.1 µg/ml, genetic background: ΔmarA
# [21] = 152.1 µg/ml, genetic background: Δrob
# [22] = 152.1 µg/ml, genetic background: ΔsoxS
structure (smiles),measurement,setting,value
COc1cc(C=O)ccc1O [Vanillin],promoter activity interaction Z-score,[1]; [7],-0.0924 ± 0.22
same,promoter activity interaction Z-score,[1]; [8],-1.01 ± 0.36
same,promoter activity interaction Z-score,[1]; [9],-0.237 ± 0.036
same,promoter activity interaction Z-score,[1]; [10],-0.38 ± 0.04
same,promoter activity interaction Z-score,[1]; [11],-0.3 ± 0.17
same,promoter activity interaction Z-score,[1]; [12],0.134 ± 0.85
same,promoter activity interaction Z-score,[1]; [13],-0.312 ± 0.14
same,promoter activity interaction Z-score,[1]; [14],-0.79 ± 0.35
same,promoter activity interaction Z-score,[1]; [15],-0.108 ± 0.02
same,promoter activity interaction Z-score,[1]; [16],-0.501 ± 0.51
same,promoter activity interaction Z-score,[1]; [17],-0.406 ± 0.017
same,promoter activity interaction Z-score,[1]; [18],-0.409 ± 0.11
same,promoter activity interaction Z-score,[1]; [19],0.0819 ± 0.4
same,promoter activity interaction Z-score,[1]; [20],-0.204 ± 0.85
same,promoter activity interaction Z-score,[1]; [21],-0.28 ± 0.056
same,promoter activity interaction Z-score,[1]; [22],-0.339 ± 0.24
same,promoter activity interaction Z-score,[2]; [7],0.414 ± 0.3
same,promoter activity interaction Z-score,[2]; [8],0.0708 ± 0.21
same,promoter activity interaction Z-score,[2]; [9],0.348 ± 0.34
same,promoter activity interaction Z-score,[2]; [10],0.261 ± 0.29
same,promoter activity interaction Z-score,[2]; [11],0.827 ± 0.47
same,promoter activity interaction Z-score,[2]; [12],0.117 ± 0.12
same,promoter activity interaction Z-score,[2]; [13],0.608 ± 0.26
same,promoter activity interaction Z-score,[2]; [14],0.255 ± 0.57
same,promoter activity interaction Z-score,[2]; [15],1.55 ± 0.57
same,promoter activity interaction Z-score,[2]; [16],0.0617 ± 0.059
same,promoter activity interaction Z-score,[2]; [17],0.54 ± 0.19
same,promoter activity interaction Z-score,[2]; [18],0.822 ± 0.14
same,promoter activity interaction Z-score,[2]; [19],1.67 ± 0.3
same,promoter activity interaction Z-score,[2]; [20],0.484 ± 0.14
same,promoter activity interaction Z-score,[2]; [21],1.27 ± 0.44
same,promoter activity interaction Z-score,[2]; [22],1.36 ± 0.11
same,promoter activity interaction Z-score,[3]; [7],-0.994 ± 0.24
same,promoter activity interaction Z-score,[3]; [8],-1.33 ± 0.62
same,promoter activity interaction Z-score,[3]; [9],-1.05 ± 0.28
same,promoter activity interaction Z-score,[3]; [10],-0.69 ± 0.026
same,promoter activity interaction Z-score,[3]; [11],-0.89 ± 0.22
same,promoter activity interaction Z-score,[3]; [12],-1.03 ± 0.49
same,promoter activity interaction Z-score,[3]; [13],-0.857 ± 0.061
same,promoter activity interaction Z-score,[3]; [14],-0.75 ± 0.044
same,promoter activity interaction Z-score,[3]; [15],-0.551 ± 0.35
same,promoter activity interaction Z-score,[3]; [16],-1.2 ± 0.46
same,promoter activity interaction Z-score,[3]; [17],-0.873 ± 0.084
same,promoter activity interaction Z-score,[3]; [18],-0.372 ± 0.057
same,promoter activity interaction Z-score,[3]; [19],-0.504 ± 0.27
same,promoter activity interaction Z-score,[3]; [20],-0.917 ± 0.56
same,promoter activity interaction Z-score,[3]; [21],-0.507 ± 0.057
same,promoter activity interaction Z-score,[3]; [22],0.0107 ± 0.52
same,promoter activity interaction Z-score,[4]; [7],-0.0267 ± 0.12
same,promoter activity interaction Z-score,[4]; [8],-0.748 ± 0.21
same,promoter activity interaction Z-score,[4]; [9],-0.428 ± 0.024
same,promoter activity interaction Z-score,[4]; [10],-0.184 ± 0.93
same,promoter activity interaction Z-score,[4]; [11],-0.354 ± 0.066
same,promoter activity interaction Z-score,[4]; [12],0.11 ± 0.23
same,promoter activity interaction Z-score,[4]; [13],-0.287 ± 0.54
same,promoter activity interaction Z-score,[4]; [14],-0.138 ± 0.42
same,promoter activity interaction Z-score,[4]; [15],-0.265 ± 0.18
same,promoter activity interaction Z-score,[4]; [16],-0.307 ± 0.11
same,promoter activity interaction Z-score,[4]; [17],-0.399 ± 0.16
same,promoter activity interaction Z-score,[4]; [18],-0.0986 ± 0.36
same,promoter activity interaction Z-score,[4]; [19],0.841 ± 1.6
same,promoter activity interaction Z-score,[4]; [20],0.111 ± 0.07
same,promoter activity interaction Z-score,[4]; [21],-0.463 ± 0.3
same,promoter activity interaction Z-score,[4]; [22],0.223 ± 0.32
same,promoter activity interaction Z-score,[5]; [7],-0.29 ± 0.1
same,promoter activity interaction Z-score,[5]; [8],-0.185 ± 0.056
same,promoter activity interaction Z-score,[5]; [9],0.0115 ± 0.23
same,promoter activity interaction Z-score,[5]; [10],-0.409 ± 0.11
same,promoter activity interaction Z-score,[5]; [11],-0.279 ± 0.037
same,promoter activity interaction Z-score,[5]; [12],-0.201 ± 0.018
same,promoter activity interaction Z-score,[5]; [13],0.0294 ± 0.17
same,promoter activity interaction Z-score,[5]; [14],-0.314 ± 0.082
same,promoter activity interaction Z-score,[5]; [15],-0.117 ± 0.062
same,promoter activity interaction Z-score,[5]; [16],-0.32 ± 0.06
same,promoter activity interaction Z-score,[5]; [17],-0.186 ± 0.072
same,promoter activity interaction Z-score,[5]; [18],-0.321 ± 0.11
same,promoter activity interaction Z-score,[5]; [19],-0.196 ± 0.03
same,promoter activity interaction Z-score,[5]; [20],-0.205 ± 0.12
same,promoter activity interaction Z-score,[5]; [21],-0.225 ± 0.11
same,promoter activity interaction Z-score,[5]; [22],-0.367 ± 0.18
same,promoter activity interaction Z-score,[6]; [7],0.0479 ± 0.73
same,promoter activity interaction Z-score,[6]; [8],-0.119 ± 0.31
same,promoter activity interaction Z-score,[6]; [9],0.58 ± 0.34
same,promoter activity interaction Z-score,[6]; [10],0.597 ± 0.78
same,promoter activity interaction Z-score,[6]; [11],0.657 ± 0.53
same,promoter activity interaction Z-score,[6]; [12],0.25 ± 0.54
same,promoter activity interaction Z-score,[6]; [13],0.749 ± 0.62
same,promoter activity interaction Z-score,[6]; [14],-0.627 ± 0.44
same,promoter activity interaction Z-score,[6]; [15],0.993 ± 0.047
same,promoter activity interaction Z-score,[6]; [16],-0.352 ± 0.71
same,promoter activity interaction Z-score,[6]; [17],-0.533 ± 0.45
same,promoter activity interaction Z-score,[6]; [18],0.305 ± 0.97
same,promoter activity interaction Z-score,[6]; [19],-0.199 ± 0.18
same,promoter activity interaction Z-score,[6]; [20],-0.469 ± 1
same,promoter activity interaction Z-score,[6]; [21],0.503 ± 0.78
same,promoter activity interaction Z-score,[6]; [22],1.07 ± 1.8
